The record followed here is PubChem BioAssay (EPA / NIEHS).

Molecules are shown by their SMILES. Records with an inconclusive call do not appear. Active and inactive are the calls of the source. Rule for the calls: active = hit-call score of the fitted dose curve at least 0.9, where 1 is the maximum; inconclusive = response in the unintended direction; inactive = score below 0.9.

Cellular tumor antigen p53 (Homo sapiens), sequence (P04637 whole entry, looked up): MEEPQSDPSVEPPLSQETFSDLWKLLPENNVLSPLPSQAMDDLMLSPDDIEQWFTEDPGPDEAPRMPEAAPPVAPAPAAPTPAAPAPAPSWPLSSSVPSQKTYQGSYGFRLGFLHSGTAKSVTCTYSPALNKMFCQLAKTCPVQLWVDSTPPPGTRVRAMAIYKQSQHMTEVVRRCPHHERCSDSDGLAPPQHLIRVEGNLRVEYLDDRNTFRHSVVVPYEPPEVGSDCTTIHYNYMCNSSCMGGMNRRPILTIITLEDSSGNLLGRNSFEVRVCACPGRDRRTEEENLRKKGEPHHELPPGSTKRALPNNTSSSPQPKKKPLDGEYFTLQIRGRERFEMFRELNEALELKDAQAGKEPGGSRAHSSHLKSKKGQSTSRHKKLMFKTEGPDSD

System in one assay: not listed separately
Put plainly: TOX21_p53_BLA_p4_viability: Viability Assessment in the Tox21 HCT-116 p53 Agonism Beta-lactamase Assay, Phase 4 (AID 2283597).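 Note: hits lower the luminescence signal meaning cytotoxicity.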 In short, it runs like this: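 Cytotoxicity was inferred from loss of CellTiter-Glo luminescence. HCT116 cells had been dosed with compounds after 5 h plating, incubated 16 h at 37C and 5% CO2, and exposed to the CCF4-AM substrate for 2 h.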
`C[C@]12CC[C@H]3[C@@H](CCC4=C(Cl)C(=O)CC[C@@]43C)[C@@H]1CC[C@@H]2O`: the outcome was inactive.

In the case of `CC1(C)[C@H](C=C(Cl)Cl)[C@@H]1C(=O)O[C@@H](C#N)c1cccc(Oc2ccccc2)c1`, the result was inactive.

For `Cc1nnc2n1-c1sc(CCc3ccc(CC(C)C)cc3)cc1C(c1ccccc1Cl)=NC2C` (centres undefined), the half-maximal activity concentration (AC50) – broadly, the midpoint of the concentration-response curve, whichever way the signal moves – is 24.8 µM (active).

Consider `S=C(SSC(=S)N1CCCCC1)N1CCCCC1`, for which the result was inactive.

Take `CC(=O)O[C@H]1C[C@H](O[C@H]2[C@@H](O)C[C@H](O[C@H]3[C@@H](O)C[C@H](O[C@H]4CC[C@@]5(C)[C@H](CC[C@@H]6[C@@H]5C[C@@H](O)[C@]5(C)[C@@H](C7=CC(=O)OC7)CC[C@]65O)C4)O[C@@H]3C)O[C@@H]2C)O[C@H](C)[C@H]1O[C@@H]1O[C@H](CO)[C@@H](O)[C@H](O)[C@H]1O`: the half-maximal activity concentration (AC50) was 0.121 µM (active).

On to `N#CSCc1ccccc1`, for which the compound was called inactive.

On to `CC1N=C(N)OC1c1ccccc1` (centres undefined), for which the half-maximal activity concentration (AC50) is 26 µM (active).

On to `CN1C(=O)[C@@H](NC(=O)c2cc3ccccc3[nH]2)N=C(c2ccccc2)c2ccccc21`, for which the outcome was inactive.

As for `ClC=CCCl`, the result was inactive.

For `CC[C@]1(O)CC[C@H]2[C@@H]3CCC4=CCCC[C@@H]4[C@H]3CC[C@@]21C`, the compound was called inactive.

On to `[CH3][Hg][Cl]`, for which the result was inactive.

Regarding `c1ccc2c(c1)cc1ccc3cccc4ccc2c1c34`, the outcome was inactive.

In the case of `O=C(O)CCCO`, the call was inactive.

With `CCCC1CCCCN1` (centres undefined), the result was inactive.

As for `COc1cccc2c1cc([N+](=O)[O-])c1c(C(=O)O)cc3c(c12)OCO3`, the call was inactive.

In the case of `CNc1ccc(C(=O)CC(O)CCC(C)C2OC(=O)CC(O)CC(=O)CC(O)CC(O)CC(O)CC(O)CC3(O)CC(O)C(C(=O)OC)C(CC(O[C@@H]4O[C@H](C)[C@@H](O)[C@H](N)[C@@H]4O)/C=C/C=C/C=C/C=C/C=C/C=C/C=C/C2C)O3)cc1` (some centres undefined) (tested in a mixture with another compound), the call was inactive.

The target in another assay is Cellular tumor antigen p53 (Homo sapiens) (UniProt P04637). Nature of the assay: TOX21_p53_BLA_p5_ratio: Tox21 HCT-116 p53 Agonism Beta-lactamase Assay, Ratio, Phase 5 (AID 2283599). In short, it runs like this:
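HCT-116 cells carrying a p53-inducible beta-lactamase reporter were seeded at 4000 cells/well and dosed after 5 h with compound in DMSO (217-fold dilution). After 16 h at 37C, CCF4-AM substrate was added for 2 h, and the 460/530 nm emission ratio was scored as gain-of-signal versus DMSO.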
On to `CCCCC(CC)COC(=O)OOC(C)(C)C` (centres undefined), for which the result was inactive.

For the compound `Cc1c(Cl)c(=O)oc2cc(OP(=O)(OCCCl)OCCCl)ccc12`, the outcome was inactive.

Take `C[C@]12CC[C@H]3[C@@H](CCC4=C(Cl)C(=O)CC[C@@]43C)[C@@H]1CC[C@@H]2O`: the outcome was inactive.

Turning to `CC1(C)[C@H](C=C(Cl)Cl)[C@@H]1C(=O)O[C@@H](C#N)c1cccc(Oc2ccccc2)c1`, the result was inactive.

Consider `CCOC(=O)C(Cl)C(C)=O` (centres undefined), for which the result was inactive.

For `Cc1nnc2n1-c1sc(CCc3ccc(CC(C)C)cc3)cc1C(c1ccccc1Cl)=NC2C` (centres undefined), the AC50 is 39.8 µM (active).

`Clc1ccc2ccccc2c1`: the result was inactive.

Take `S=C(SSC(=S)N1CCCCC1)N1CCCCC1`: the outcome was inactive.

For `CN=CNc1ccc(C)cc1C`, the outcome was inactive.

With `CC(=O)O[C@H]1C[C@H](O[C@H]2[C@@H](O)C[C@H](O[C@H]3[C@@H](O)C[C@H](O[C@H]4CC[C@@]5(C)[C@H](CC[C@@H]6[C@@H]5C[C@@H](O)[C@]5(C)[C@@H](C7=CC(=O)OC7)CC[C@]65O)C4)O[C@@H]3C)O[C@@H]2C)O[C@H](C)[C@H]1O[C@@H]1O[C@H](CO)[C@@H](O)[C@H](O)[C@H]1O`, the outcome was inactive.

For `N#CSCc1ccccc1`, the outcome was inactive.

Take `Cc1ccc2ccccc2c1`: the result was inactive.

Regarding `Cn1cc(C2=C(c3cn(C4CCN(Cc5ccccn5)CC4)c4ccccc34)C(=O)NC2=O)c2ccccc21`, the outcome was inactive.

On to `COc1ccc2c(c1OC)C(=O)O[C@H]2[C@@H]1c2cc3c(cc2CCN1C)OCO3`, for which the result was inactive.

`O=C(O)C(Br)CBr` (centres undefined): the outcome was inactive.

For `CC(=O)OC1CN2CCC1CC2` (centres undefined), the result was inactive.

Turning to `CCCCCCCCCCOC(=O)c1ccccc1C(=O)OCCCCCCCCCC`, the outcome was inactive.

With `ClCOCCl`, the result was inactive.

As to `CCOP(=O)(OCC)SCCSCC` (tested in a mixture with another compound), the result was inactive.

Turning to `Nc1nc(N)nc(N)n1`, the result was inactive.

As to `CNC(C)Cc1ccccc1` (centres undefined), the result was inactive.

In the case of `CCCCN(N=O)C(=N)N[N+](=O)[O-]`, the AC50 is 55.2 µM (active).

Take `CN1C(=O)[C@@H](NC(=O)c2cc3ccccc3[nH]2)N=C(c2ccccc2)c2ccccc21`: the outcome was inactive.

Regarding `Cc1cccc(Cc2cnc[nH]2)c1C`, the outcome was inactive.

As to `ClC=CCCl`, the result was inactive.

As for `CC[C@]1(O)CC[C@H]2[C@@H]3CCC4=CCCC[C@@H]4[C@H]3CC[C@@]21C`, the half-maximal activity concentration (AC50) was 7.06 µM (active).

As to `[CH3][Hg][Cl]`, the AC50 is 2.25 µM (active).

Consider `CC(C)NC(C)C`, for which the result was inactive.

Regarding `C=C(Cl)CSC(=S)N(CC)CC`, the result was inactive.

`c1ccc2c(c1)cc1ccc3cccc4ccc2c1c34`: the AC50 was 1.56 µM (active).

`CN(C)[C@H](Cc1ccccc1)c1ccccc1`: the outcome was inactive.

Regarding `C=C(C)CCl`, the outcome was inactive.

Turning to `O=C(O)CCCO`, the result was inactive.

Take `CCCC1CCCCN1` (centres undefined): the outcome was inactive.

`CCCN`: the result was inactive.

As to `COc1cccc2c1cc([N+](=O)[O-])c1c(C(=O)O)cc3c(c12)OCO3`, the AC50 was 13.2 µM (active).

`CC=CCC#N`: the result was inactive.

`CC(C)(C)NCC(O)c1ccccc1Cl` (centres undefined): the result was inactive.

System in another assay: not listed separately
Put plainly: TOX21_p53_BLA_p5_viability: Viability Assessment in the Tox21 HCT-116 p53 Agonism Beta-lactamase Assay, Phase 5 (AID 2283600). In short, it runs like this: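 Luciferase-coupled ATP quantitation of cells treated for 16 h (37C, 5% CO2) with test chemicals delivered in DMSO via a 217-fold dilution; 4000 cells/well; reagent incubated 30 min at room temperature before luminescence reading.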
As for `Cc1c(Cl)c(=O)oc2cc(OP(=O)(OCCCl)OCCCl)ccc12`, the compound was called inactive.

In the case of `C[C@]12CC[C@H]3[C@@H](CCC4=C(Cl)C(=O)CC[C@@]43C)[C@@H]1CC[C@@H]2O`, the compound was called inactive.

Take `CC1(C)[C@H](C=C(Cl)Cl)[C@@H]1C(=O)O[C@@H](C#N)c1cccc(Oc2ccccc2)c1`: the compound was called inactive.

On to `CCOC(=O)C(Cl)C(C)=O` (centres undefined), for which the compound was called inactive.

For `CN=CNc1ccc(C)cc1C`, the compound was classed as inactive.

In the case of `CC(=O)O[C@H]1C[C@H](O[C@H]2[C@@H](O)C[C@H](O[C@H]3[C@@H](O)C[C@H](O[C@H]4CC[C@@]5(C)[C@H](CC[C@@H]6[C@@H]5C[C@@H](O)[C@]5(C)[C@@H](C7=CC(=O)OC7)CC[C@]65O)C4)O[C@@H]3C)O[C@@H]2C)O[C@H](C)[C@H]1O[C@@H]1O[C@H](CO)[C@@H](O)[C@H](O)[C@H]1O`, the half-maximal activity concentration (AC50) is 0.0758 µM (active).

As for `COc1ccc2c(c1OC)C(=O)O[C@H]2[C@@H]1c2cc3c(cc2CCN1C)OCO3`, the compound was called inactive.

Take `CC(=O)OC1CN2CCC1CC2` (centres undefined): the call was inactive.

For the compound `ClCOCCl`, the result was inactive.

As for `CC1N=C(N)OC1c1ccccc1` (centres undefined), the compound was classed as inactive.

For `CCCCN(N=O)C(=N)N[N+](=O)[O-]`, the result was inactive.

For `Cc1cccc(Cc2cnc[nH]2)c1C`, the result was inactive.

Turning to `CC[C@]1(O)CC[C@H]2[C@@H]3CCC4=CCCC[C@@H]4[C@H]3CC[C@@]21C`, the result was inactive.

`CC(C)NC(C)C`: the compound was called inactive.

As to `c1ccc2c(c1)cc1ccc3cccc4ccc2c1c34`, the outcome was inactive.

On to `CN(C)[C@H](Cc1ccccc1)c1ccccc1`, for which the result was inactive.

`C=C(C)CCl`: the compound was classed as inactive.

Consider `CCCN`, for which the compound was called inactive.

As to `CC(C)(C)NCC(O)c1ccccc1Cl` (centres undefined), the compound was called inactive.

On to `CNc1ccc(C(=O)CC(O)CCC(C)C2OC(=O)CC(O)CC(=O)CC(O)CC(O)CC(O)CC(O)CC3(O)CC(O)C(C(=O)OC)C(CC(O[C@@H]4O[C@H](C)[C@@H](O)[C@H](N)[C@@H]4O)/C=C/C=C/C=C/C=C/C=C/C=C/C=C/C2C)O3)cc1` (some centres undefined) (tested in a mixture with another compound), for which the result was inactive.
